Data as given in PubChem BioAssay (NCATS).
Several values for one entry are separate records, joined by “and”; a condition that tells them apart may be missing. Equal entries are not always repeated. Results filed as inconclusive are left out. Entries that show only a call come without a potency. Activity calls are given as the source filed them. Unless noted, calls follow the shape of the dose curve; as a rule, active = well fitted curve in the direction sought with a large enough effect; inconclusive = small, poorly fitted or top-dose-only effect, or another doubt; inactive = no such curve, though single readings can be large; an effect the other way counts as inactive or inconclusive.

How the values were obtained:
[1] = target: Alpha-galactosidase A (Homo sapiens) (UniProt P06280); experiment: Counterscreen for Glucocerebrosidase Inhibitors: qHTS Assay for Human alpha-Galactosidase at pH 4.5 (AID 992)
Method in brief: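 Quantitative HTS: compounds tested from 0.7 nM up to 77 uM against 2 nM enzyme with 80 uM 4-MU alpha-D-galactopyranoside. The 20 min room-temperature reaction is stopped with 1M NaOH/1M glycine, pH 10.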

[2] = target: alpha-glucosidase (Oryza sativa, rice) (UniProt Q653V4); experiment: Counterscreen for Glucocerebrosidase Inhibitors: qHTS Assay for Rice alpha-Glucosidase at pH 5.0 (AID 997)
Method in brief: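 Rice alpha-glucosidase (4 nM final) with 400 uM 4-methylumbelliferyl-alpha-D-glucopyranoside in citrate buffer pH 5.0, 20 min at room temperature, stopped at pH 10; fluorescence 365/440 nm, compounds 0.7 nM–77 uM, AC50 from Hill fits.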

[3] = target: DNA repair nuclease/redox regulator APEX1 (Homo sapiens) (UniProt P27695); experiment: qHTS Validation Assay for Inhibitors of the Human Apurinic/apyrimidinic Endonuclease 1 (APE1) (AID 1705; also: potency is read from the fitted curve at half-maximal effect;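 as to activity change, negative = inhibition: TAMRA fluorescence gain over two minutes as APE1 cuts a quenched THF abasic duplex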)
Method in brief: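 qHTS, 1536-well. APE1 + cpd 15 min RT → 50 nM TAMRA/BHQ-2 THF-abasic dsDNA substrate → kinetic fluorescence, 3 reads/60 s; delta(read3−read1) = reaction progress. No-enzyme buffer = negative control.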

[4] = Counterscreen for APE1 Inhibitors: Fluorescent Dye Displacement Validation Assay (AID 1707)
Method in brief: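 Compounds are scored by their ability to displace Thiazole Orange (250 nM) from a 50 nM TAMRA-tagged duplex bearing a tetrahydrofuran abasic site. Buffer is 50 mM Tris-HCl pH7.5, 50mM NaCl, 2 mM MgCl2, 0.01% Tween-20.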

[5] = Cell Viability - LYMP2-008 (AID 980);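 also: cells exposed to compound for 24 h at 37 °C; nearly all actives have a fitted effect of over 60% in size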
Method in brief: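 Acute cytotoxicity is scored as concentration-dependent loss of cellular ATP in a human lymphoblastoid line after 24 hr treatment at 37 C. ATP is quantified by luciferase luminescence.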

[6] = Cell Viability - LYMP2-010 (AID 981);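 also: cells exposed to compound for 24 hours at 37 °C; nearly all actives have a fitted effect of over 55% in size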
Method in brief: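 Acute toxicity is scored as a concentration-dependent loss of cellular ATP in human lymphoblastoid cells after 24 hr compound exposure in complete medium. Tetraoctylammonium bromide is the positive control.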

[7] = Cell Viability - LYMP2-012 (AID 982);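 also: cellular ATP by luciferase luminescence where a drop means cytotoxicity; cells exposed to compound for one day before reading; nearly all actives have a fitted effect of over 55% in size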
[8] = Cell Viability - LYMP2-014 (AID 983);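 also: cells exposed to compound for 24 h at 37 °C; nearly all actives have a fitted effect of over 50% in size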
Method in brief: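 Decrease in intracellular ATP after 24 hr treatment at 37 C, measured by luciferase luminescence, indicated cytotoxicity. Concentration-response data were fitted with the standard Hill equation to give AC50.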

[9] = Cell Viability - LYMP2-016 (AID 984);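 also: cells exposed to compound for 24 hours at 37 °C; nearly all actives have a fitted effect of over 55% in size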
Method in brief: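 Cells were seeded at 2500 per well and rested 5 hr before a 24 hr compound exposure at 37 C. Viability was then gauged as cellular ATP by luciferase luminescence, with AC50 values fitted to the Hill equation.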

[10] = Cell Viability - LYMP2-020 (AID 986);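 also: cells exposed to compound for 24 h at 37 °C; nearly all actives have a fitted effect of over 55% in size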
Method in brief: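 Acute cytotoxicity in a human lymphoblastoid line is scored as a concentration-dependent fall in cellular ATP after 24 hr at 37 C in complete medium. The positive control is tetraoctylammonium bromide, and potency is given as Hill-fit AC50.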

[11] = Cell Viability - LYMP2-022 (AID 987); also: nearly all actives have a fitted effect of over 55% in size
Method in brief: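 Acute toxicity in a human lymphoblastoid line is scored as decreased intracellular ATP after 24 hr compound treatment at 37 C. ATP is measured by CellTiter-Glo luminescence; curves are fitted with the Hill equation to give AC50.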

[12] = Cell Viability - LYMP2-024 (AID 988); also: nearly all actives have a fitted effect of over 60% in size
Method in brief: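 Acute toxicity is measured as concentration-dependent loss of intracellular ATP in a human lymphoblastoid line treated 24 hours at 37 C. Luciferase luminescence quantifies ATP; AC50 values come from standard Hill-equation modelling.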

[13] = Cell Viability - LYMP2-026 (AID 989);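 also: cells exposed to compound for 24 h at 37 °C; nearly all actives have a fitted effect of over 50% in size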
Method in brief: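 Concentration-dependent loss of intracellular ATP in human lymphoblastoid cells after 24 hr at 37 C, quantified by luciferase luminescence. AC50 derived from standard Hill equation.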

[14] = Cell Viability - LYMP1-002 - Assay at 24 hr (AID 993)
Method in brief: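 qHTS, LYMP1-002 lymphoblastoid, 24 h cpd, 37 C, CellTiter-Glo ATP luminescence; AC50 via Hill eq.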

[15] = Cell Viability - LYMP1-002 - Assay at 40 hr (AID 994); also: nearly all actives have a fitted effect of over 60% in size
Method in brief: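 Viability in the human lymphoblastoid line was measured as intracellular ATP via CellTiter-Glo after 40 hr compound exposure. Tetraoctylammonium bromide served as positive control.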

[16] = qHTS for differential inhibitors of proliferation of Plasmodium falciparum line 7G8 (AID 1815);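 also: parasite growth measured after three days of incubation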; also: potency is read from the fitted curve at half-maximal effect
[17] = qHTS for differential inhibitors of proliferation of Plasmodium falciparum line GB4 (AID 1816); conditions: Potency: Plasmodium falciparum GB4 proliferation inhibition;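 also: parasite growth measured after 72 h incubation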; also: potency is read from the fitted curve at half-maximal effect
[18] = qHTS for differential inhibitors of proliferation of Plasmodium falciparum line 3D7 (AID 1876); also: potency is read from the fitted curve at half-maximal effect
[19] = qHTS Assay for Lipid Storage Modulators (AID 1519; calls by dose curve); conditions: Drosophila S3 cells, BODIPY lipid droplet/cell ratio, laser cytometry, cells loaded with oleic acid; for activity change, negative = inhibition: at 57.5 µM (top of the series)
Method in brief: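 Cells seeded at 5,000 per well were treated with compounds over a concentration series and loaded with oleic acid (400 uM, as added). Lipid droplet fluorescence (488 nm excitation, 500-530 nm channel) was read by laser-scanning cytometry and normalized to 20 uM Triacsin C.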

[20] = measured here: cell count channel max response
[21] = measured here: lipid channel max response

Sequence of DNA repair nuclease/redox regulator APEX1 (Homo sapiens) (P27695 whole entry, looked up): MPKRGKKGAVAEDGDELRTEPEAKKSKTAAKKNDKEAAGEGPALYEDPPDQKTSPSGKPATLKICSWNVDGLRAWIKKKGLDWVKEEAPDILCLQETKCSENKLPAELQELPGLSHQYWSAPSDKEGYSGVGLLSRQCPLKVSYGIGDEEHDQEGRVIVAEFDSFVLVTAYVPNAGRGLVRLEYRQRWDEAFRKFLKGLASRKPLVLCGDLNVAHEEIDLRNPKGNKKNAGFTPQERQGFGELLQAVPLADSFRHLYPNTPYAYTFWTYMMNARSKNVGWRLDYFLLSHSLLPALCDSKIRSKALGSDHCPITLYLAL
Sequence of Alpha-galactosidase A (Homo sapiens) (P06280 whole entry, looked up): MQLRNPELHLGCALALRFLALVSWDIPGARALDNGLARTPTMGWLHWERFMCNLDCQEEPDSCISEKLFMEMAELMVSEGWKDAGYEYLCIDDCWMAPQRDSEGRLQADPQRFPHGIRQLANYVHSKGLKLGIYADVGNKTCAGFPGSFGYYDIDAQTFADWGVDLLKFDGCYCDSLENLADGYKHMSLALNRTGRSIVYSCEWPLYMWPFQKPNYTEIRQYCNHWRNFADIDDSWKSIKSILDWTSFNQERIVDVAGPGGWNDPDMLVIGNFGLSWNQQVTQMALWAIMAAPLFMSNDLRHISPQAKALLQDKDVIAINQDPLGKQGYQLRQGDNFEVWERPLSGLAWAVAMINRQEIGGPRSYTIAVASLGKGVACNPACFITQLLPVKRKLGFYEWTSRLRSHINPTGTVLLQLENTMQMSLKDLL

Which outcome [1] does the source give for `CCCn1cnc2c1c(=O)n(CCCCC(C)=O)c(=O)n2C` here?
Its outcome is “inactive”.

And the outcome [2]?
Its outcome is “inactive”.

What about the Potency [3] of the same compound?
Its Potency is “inactive”.

And the Potency [4]?
The Potency was “inactive”.

For `NCCNCCNCCNCCN`, which Potency [5] is on record?
The Potency was “inactive”.

What about the Potency [6] of the same compound?
Its Potency is “inactive”.

What about the outcome [7] of the same compound?
Its outcome is “inactive”.

And the outcome [8]?
Its outcome is “inactive”.

What about the Potency [9] of the same compound?
The Potency was “inactive”.

What about the Potency [10] of the same compound?
Its Potency is “inactive”.

What about the Potency [11] of the same compound?
The Potency was “inactive”.

And the outcome [12]?
The outcome was “inactive”.

And the Potency [13]?
The Potency was “inactive”.

And the Potency [14]?
Its Potency is “inactive”.

What about the Potency [15] of the same compound?
Its Potency is “inactive”.

Which outcome [1] does the source give for `CC(=O)OCC(=O)[C@@]1(O)CC[C@H]2[C@@H]3CCC4=CC(=O)CC[C@]4(C)[C@H]3C(=O)C[C@@]21C` here?
Its outcome is “inactive”.

And the outcome [2]?
The outcome was “inactive”.

And the Potency [3]?
Its Potency is “inactive”.

What about the Potency [4] of the same compound?
The Potency was “inactive”.

And the Potency [16]?
The Potency was “inactive”.

And the Potency [17]?
Its Potency is “inactive”.

And the Potency [18]?
The Potency was “inactive”.

For `COc1ccccc1O`, which Potency [5] is on record?
The Potency was “inactive”.

And the Potency [6]?
Its Potency is “inactive”.

What about the outcome [7] of the same compound?
The outcome was “inactive”.

What about the outcome [8] of the same compound?
The outcome was “inactive”.

And the Potency [9]?
The Potency was “inactive”.

And the Potency [10]?
The Potency was “inactive”.

And the Potency [11]?
Its Potency is “inactive”.

What about the outcome [12] of the same compound?
The outcome was “inactive”.

What about the Potency [13] of the same compound?
Its Potency is “inactive”.

What about the Potency [14] of the same compound?
Its Potency is “inactive”.

What about the Potency [15] of the same compound?
Its Potency is “inactive”.

With `C#CCN(C)Cc1ccccc1` as the compound, how does the outcome [1] read?
The outcome was “inactive”.

And the outcome [2]?
Its outcome is “inactive”.

What about the Potency [3] of the same compound?
The Potency was “inactive”.

What about the Potency [4] of the same compound?
Its Potency is “inactive”.

What about the Potency [16] of the same compound?
Its Potency is “inactive”.

And the Potency [17]?
Its Potency is “inactive”.

What about the Potency [18] of the same compound?
Its Potency is “inactive”.

Which outcome [1] does the source give for `NC(N)=NCCC[C@H](N)C(=O)O` here?
Its outcome is “inactive”.

What about the outcome [2] of the same compound?
The outcome was “inactive”.

And the activity change, negative = inhibition [19]?
Its activity change, negative = inhibition is -0.95% (inactive).

And the max response [19, 20]?
The max response was -7.59%.

And the max response [19, 21]?
Its max response is -6.54%.

And the Potency [4]?
Its Potency is “inactive”.

What about the Potency [16] of the same compound?
Its Potency is “inactive”.

And the Potency [17]?
Its Potency is “inactive”.

What about the Potency [18] of the same compound?
Its Potency is “inactive”.

For `OCCN1CCN(CCCN2c3ccccc3Sc3ccc(Cl)cc32)CC1`, which outcome [1] is on record?
Its outcome is “inactive”.

What about the outcome [2] of the same compound?
The outcome was “inactive”.

What about the Potency [3] of the same compound?
The Potency was “inactive”.

And the Potency [4]?
The Potency was “inactive”.

And the Potency [16]?
Its Potency is 3550 nM (active).

What about the Potency [17] of the same compound?
Its Potency is 4470 nM (active).

And the Potency [18]?
Its Potency is 2820 nM (active).

Which outcome [1] does the source give for `Cc1cc(N)c2ccccc2[n+]1CCCCCCCCCC[n+]1c(C)cc(N)c2ccccc21` here?
The outcome was “inactive”.

And the outcome [2]?
Its outcome is “inactive”.

What about the Potency [17] of the same compound?
Its Potency is 251 nM (active).

What about the Potency [18] of the same compound?
Its Potency is 50.1 nM (active).

With `CC12CCC(CC1)C(C)(C)O2` as the compound, how does the Potency [5] read?
Its Potency is “inactive”.

What about the Potency [6] of the same compound?
Its Potency is “inactive”.

What about the outcome [7] of the same compound?
Its outcome is “inactive”.

And the outcome [8]?
The outcome was “inactive”.

And the Potency [9]?
The Potency was “inactive”.

And the Potency [10]?
Its Potency is “inactive”.

And the Potency [11]?
Its Potency is “inactive”.

And the outcome [12]?
The outcome was “inactive”.

And the Potency [13]?
Its Potency is “inactive”.

And the Potency [14]?
The Potency was “inactive”.

And the Potency [15]?
Its Potency is “inactive”.

What about the activity change, negative = inhibition [19] of the same compound?
The activity change, negative = inhibition was 2.95% (inactive).

And the max response [19, 20]?
The max response was -6.11%.

What about the max response [19, 21] of the same compound?
Its max response is -2.37%.

Which results are given for `CCN(CC)CCCC(C)Nc1c2ccc(Cl)cc2nc2ccc(OC)cc12` (stereo not drawn)?
activity change, negative = inhibition [19]: 9.16% (inactive) and 1.41% (inactive); max response [19, 20]: 2.35% and -26.6%; max response [19, 21]: 14.1% and -23.7%; Potency [3]: 15800 nM (active); Potency [16]: 178 nM (active); Potency [17]: 89.1 nM (active); Potency [18]: 100 nM (active)

Which Potency [5] does the source give for `C[C@]12C[C@H](O)[C@H]3[C@@H](CCC4=CC(=O)CC[C@@]43C)[C@@H]1CC[C@@H]2C(=O)CO` here?
The Potency was “inactive”.

What about the Potency [6] of the same compound?
The Potency was “inactive”.

What about the outcome [7] of the same compound?
The outcome was “inactive”.

What about the outcome [8] of the same compound?
The outcome was “inactive”.

And the Potency [9]?
Its Potency is “inactive”.

And the Potency [10]?
Its Potency is “inactive”.

What about the Potency [11] of the same compound?
The Potency was “inactive”.

What about the outcome [12] of the same compound?
The outcome was “inactive”.

And the Potency [13]?
The Potency was “inactive”.

And the outcome [1]?
Its outcome is “inactive”.

And the Potency [14]?
Its Potency is “inactive”.

What about the Potency [15] of the same compound?
Its Potency is “inactive”.

What about the outcome [2] of the same compound?
Its outcome is “inactive”.

Which results are given for `NC(=O)c1ncn([C@@H]2O[C@H](CO)[C@@H](O)[C@H]2O)n1`?
Potency [5]: inactive; Potency [6]: inactive; outcome [7]: inactive; Potency [9]: inactive; Potency [10]: inactive; Potency [11]: inactive; outcome [12]: inactive; Potency [13]: inactive; outcome [1]: inactive; Potency [14]: inactive; Potency [15]: inactive; outcome [2]: inactive; Potency [3]: inactive; Potency [4]: inactive

Which outcome [1] does the source give for `CC(C)C(=O)c1c(C(C)C)nn2ccccc12` here?
The outcome was “inactive”.

What about the outcome [2] of the same compound?
Its outcome is “inactive”.

And the Potency [3]?
The Potency was “inactive”.

What about the Potency [4] of the same compound?
The Potency was “inactive”.

And the Potency [17]?
Its Potency is “inactive”.
